Assay in all cases: NCI-60 one-dose screen, 48 h (100 = growth as untreated, 0 = no growth, -100 = all killed)
The test system of assay [1] is SK-MEL-2 melanoma. Conditions: 10 µM unless noted.
Assay [2] relates to EKVX NSCLC. Particulars: 10 µM.
In assay [3] the test system is SN12C renal. Particulars: 10 µM unless noted.
Assay [4] deals with UO-31 renal. Particulars: 10 µM unless noted.
For assay [5], the system named is TK-10 renal. Conditions: 10 µM unless noted.
The test system of assay [6] is ACHN renal. Conditions: 10 µM unless noted.
Assay [7] relates to CAKI-1 renal. Conditions: 10 µM unless noted.
Assay [8] has as its system A498 renal. Conditions: 10 µM unless noted.
The test system of assay [9] is CCRF-CEM leukemia. Conditions: 10 µM.
For assay [10], the system named is MOLT-4 leukemia. Particulars: 10 µM unless noted.
For assay [11], the system named is SR leukemia. Conditions: 10 µM unless noted.
The subject of assay [12] is OVCAR-8 ovarian. Conditions: 10 µM unless noted.
For assay [13], the system named is OVCAR-5 ovarian. Conditions: 10 µM unless noted.
The test system of assay [14] is OVCAR-4 ovarian. Particulars: 10 µM unless noted.
Assay [15] relates to IGROV1 ovarian. Particulars: 10 µM unless noted.
Assay [16] concerns OVCAR-3 ovarian. Particulars: 10 µM unless noted.
Assay [17] concerns HS 578T breast. Particulars: 10 µM unless noted.
The subject of assay [18] is NCI/ADR-RES ovarian. Particulars: 10 µM unless noted.
For assay [19], the system named is SK-OV-3 ovarian. Conditions: 10 µM unless noted.
For assay [20], the system named is RPMI-8226 leukemia. Particulars: 10 µM unless noted.

Structures are written as SMILES. “And” between values parts separate entries of the source, which are not always exact repeats. Equal entries are not always repeated. About 83,000 compounds went through this panel and 20% of them were active in at least one assay; those are over-represented in the sample as a whole.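 48-hour exposure, single concentration, 96-well plates; percent growth endpoint where 0 means no net growth. Active: below 10.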 The source made the active and inactive calls. Where a SMILES comes first, the peptide text is derived from it.

In the case of `CC(=O)OCC1OC(OC(C)=O)C(OC(C)=O)C(OC(C)=O)C1OC(C)=O` (stereo not drawn), the growth in assay [1] is 109% (inactive) and 111% (inactive); in assay [2] it was 99.7% (inactive); in [3], 104% (inactive) and 105% (inactive); in assay [4] it was 79.8% (inactive) and 94.2% (inactive); in assay [5] it was 110% (inactive) and 106% (inactive); in [6] it was 96.4% (inactive) and 105% (inactive). In addition, the growth in assay [7] is 97.1% (inactive) and 100% (inactive); in assay [8], 112% (inactive) and 85.9% (inactive); in assay [9], 95.2% (inactive) and 110% (inactive); in assay [10], 98.9% (inactive) and 99.9% (inactive); in assay [11], 98.1% (inactive) and 93.6% (inactive); in assay [12] it was 97.5% (inactive) and 99.7% (inactive). Further, the growth in assay [13] is 101% (inactive) and 112% (inactive); in assay [14], 97% (inactive) and 104% (inactive); in assay [15] it was 108% (inactive) and 105% (inactive); in assay [16] it was 110% (inactive) and 107% (inactive); in assay [17] it was 132% (inactive) and 101% (inactive); in [18], 100% (inactive) and 107% (inactive).
In the case of `CC1=C/C(O)CC(=O)Cc2nc(co2)C(=O)N2CCC=C2C(=O)OC(C(C)C)C(C)/C=C\C(=O)NC/C=C\1` (stereo not drawn), the growth in assay [1] was 21.8% (inactive); in [2], 90.2% (inactive); in assay [3], 87.9% (inactive); in [4], 75.1% (inactive); in assay [5], 127% (inactive); in assay [6] it was 86.2% (inactive). In addition, the growth in [7] is 81% (inactive); in assay [8], 90.9% (inactive); in [9], 37% (inactive); in assay [10] it was 77.4% (inactive); in [11], 17.9% (inactive); in [12], 74% (inactive). The growth in assay [13] was 94.8% (inactive); in assay [19], 119% (inactive); in assay [15] it was 3.64% (active); in assay [16], 85% (inactive); in assay [18], 109% (inactive).
Turning to `OCC1OC(O)C(O)C(O)C1O` (stereo not drawn), the growth in [1] was 115% (inactive); in assay [2], 114% (inactive); in [3] it was 103% (inactive); in assay [4], 97.4% (inactive); in [5], 100% (inactive); in assay [6] it was 99.9% (inactive). Further, the growth is 89% (inactive) in assay [7]; 105% (inactive) in assay [8]; 92.3% (inactive) in [9]; 96.6% (inactive) in [10]; 106% (inactive) in [11]; 108% (inactive) in [12]. Further, the growth in [13] was 106% (inactive); in [14], 103% (inactive); in [15], 126% (inactive); in [16], 120% (inactive); in [18], 101% (inactive).
For the compound `NC(Cc1ccccc1)C(=O)NC(Cc1ccccc1)C(=O)O` (stereo not drawn) (H-Phe-Phe-OH; configuration not given here), the growth in assay [1] is 99.1% (inactive) and 104% (inactive); in assay [2], 98% (inactive); in [3], 103% (inactive) and 101% (inactive); in assay [4], 88.5% (inactive) and 86.9% (inactive); in assay [5], 105% (inactive); in assay [6], 103% (inactive). Further, the growth in assay [7] was 106% (inactive) and 97.1% (inactive); in assay [8], 93.2% (inactive) and 102% (inactive); in assay [9], 118% (inactive) and 98.4% (inactive); in [10], 100% (inactive) and 101% (inactive); in assay [11] it was 97.4% (inactive) and 102% (inactive); in [20], 112% (inactive) and 101% (inactive). Also, the growth was 101% (inactive) and 99.7% (inactive) in [12]; 99% (inactive) and 95.1% (inactive) in assay [13]; 102% (inactive) and 100% (inactive) in assay [14]; 99.7% (inactive) and 103% (inactive) in assay [15]; 108% (inactive) and 111% (inactive) in assay [16]; 105% (inactive) and 107% (inactive) in assay [18].
`Oc1ccc(Cc2ccccc2Cl)c(O)c1`: the growth in assay [1] was 97.8% (inactive); in assay [2] it was 96.3% (inactive); in assay [3], 91.2% (inactive); in assay [4], 61.1% (inactive); in [5] it was 103% (inactive); in assay [6] it was 92% (inactive). The growth in assay [7] was 91% (inactive); in assay [8], 75.3% (inactive); in assay [9], 94.1% (inactive); in assay [10], 88.7% (inactive); in assay [11], 95.7% (inactive); in assay [12], 104% (inactive). Moreover, the growth in assay [13] was 97.3% (inactive); in assay [14] it was 93.6% (inactive); in assay [15] it was 94.7% (inactive); in assay [17] it was 94.4% (inactive); in assay [18] it was 91.5% (inactive).
As to `Cn1cnc([N+](=O)[O-])c1Sc1ncn[nH]1`, the growth in assay [2] is 101% (inactive); in assay [3] it was 101% (inactive); in [4] it was 82.9% (inactive); in assay [5], 106% (inactive); in assay [6], 110% (inactive); in [7], 68.4% (inactive). The growth in assay [8] was 117% (inactive); in [10] it was 121% (inactive); in assay [11], 126% (inactive); in assay [12], 73.8% (inactive); in assay [13] it was 116% (inactive); in assay [15], 105% (inactive). Besides, the growth in [16], in [17] and in assay [18] was 119% (inactive) in each case.
Turning to `COc1ccc(Nc2ccc3ccccc3c2)cc1`, the growth is 67.2% (inactive) in assay [1]; 92.8% (inactive) in [2]; 76.9% (inactive) in assay [3]; 77.2% (inactive) in assay [5]; 92% (inactive) in assay [6]; 52.3% (inactive) in assay [7]. Besides, the growth in assay [8] was 52.8% (inactive); in assay [9] it was 56.9% (inactive); in assay [10], 71.5% (inactive); in assay [20], 66.5% (inactive); in [13], 97.4% (inactive); in assay [14] it was 79.5% (inactive). Also, the growth in [16] was 78.7% (inactive); in [18], 65.7% (inactive).
With `O=C1NC(N/N=C\C(O)C(O)C(O)CO)=N/C1=C/c1ccc(Cl)cc1` (stereo not drawn), the growth in [5] was 54.4% [100 µM] (inactive) and -100% [100 µM] (active) and 89.6% [100 µM] (inactive).
`NC(=O)NCCCC(N)C(=O)O` (stereo not drawn): the growth was 95.4% (inactive) in [1]; 104% (inactive) in assay [3]; 82.8% (inactive) in assay [4]; 99.3% (inactive) in assay [5]; 98.7% (inactive) in assay [6]; 84.6% (inactive) in [7]. Further, the growth in [8] was 113% (inactive); in assay [10] it was 88.7% (inactive); in assay [11], 84% (inactive); in [20], 96.5% (inactive); in assay [12] it was 98% (inactive); in [13] it was 113% (inactive). Also, the growth in assay [15] was 91.5% (inactive); in [16], 106% (inactive); in assay [17] it was 106% (inactive); in assay [18], 102% (inactive).

Values taken from PubChem BioAssay (NCI).
